# Assay results published in PubChem BioAssay (NCI).
# Where “and” joins values, the source holds several entries; their conditions need not be identical. Equal entries are not always repeated. About 83,000 compounds went through this panel and 20% of them were active in at least one assay; those are over-represented in the sample as a whole.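 Percent growth is the endpoint: 0 to 100 indicates growth inhibition (40 means 60% inhibition), 0 means no net growth, and negative values indicate cell death.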 Calls of active or inactive are those of the source. The calls were made as follows: active = growth percent below 10; inactive = the rest.
# Tested on: MDA-MB-468 breast
# Experiment: NCI-60 one-dose screen, 48 h (100 = growth as untreated, 0 = no growth, -100 = all killed)
# Settings: 10 µM unless noted
row,SMILES,growth
1,c1cnc2n[nH]c(Nc3ncnc4c3sc3ncccc34)c2c1,96.5% (inactive)
2,C(=N\Nc1nc(N/N=C/c2ccc3c(c2)OCO3)nc(N2CCCCC2)n1)/c1ccc2c(c1)OCO2,81.6% (inactive)
3,CN(C)CCCN(Cc1ccccc1O)C(=S)Nc1ccc(Cl)cc1,89.6% (inactive)
4,C/C(=N/N=C(N)N)c1ccc(Cl)cc1,95.7% (inactive)
5,CCN1C(=O)N(CC)C2Nn3c(s/c(=C\c4ccc(Cl)cc4Cl)c3=O)=NC21 (stereo unspecified),32.1% (inactive)
6,c1ccc2cc(C[n+]3ccn(Cc4ccc5ccccc5n4)c3)ccc2c1,-26.3% (active) and -3.7% (active)
7,Cc1nc(Nc2ccc(N)cc2)c2ccccc2n1,86.9% (inactive)
8,NC(N)=N/N=C/c1ccc(-c2ccc(-c3cc(Cl)cc(Cl)c3)s2)cc1,-47.1% (active)
9,COc1cc2c(cc1O)CCN1C[C@@H](CC(C)C)[C@@H](O)C[C@@H]21,103% (inactive)
10,Clc1ccc(C2CC(c3cccc(Nc4ccncc4)c3)=NN2c2ccc(Cl)cc2)cc1 (stereo unspecified),-35.3% (active)
11,COC(=O)c1[nH]nc2c1C1(C(=O)N(C)c3ccccc31)C(C#N)=C(N)O2 (stereo unspecified),97.5% (inactive)
12,O=C(/C=C/c1ccccc1)c1cccs1,80.2% (inactive)
13,Cl.Fc1c[c-]c(-c2ccccn2)c(F)c1.[Pt].c1ccc([PH+](CC[PH+](c2ccccc2)c2ccccc2)c2ccccc2)cc1,-79.2% (active)
14,N#Cc1nc(-c2ccc(Cl)cc2)oc1S(=O)(=O)N1CCN(c2ccc(F)cc2)CC1,105% (inactive)
15,CCCCCCCCCCCCCCCC1=NC(C)(C)CN1C(C)C,-58.8% (active)
16,O=C(CSc1nc2ccccc2c(=O)n1-c1ccc(Cl)cc1)N/N=C/c1ccc(N2CCCCC2)cc1,79.5% (inactive)
17,O=C1OCC2=C1C(c1cccc(C(F)(F)F)c1)c1cc3c(cc1N2CCO)CCC3 (stereo unspecified),-1.26% (active)
18,N=C1c2nc3n(c2C(=O)c2nc4n(c21)CCCCC4)CCCCC3,99.8% (inactive)
19,O=C(C1=Cc2cc3ccccc3n2Cc2cnnn21)c1ccc(O)cc1,62.2% (inactive)
20,CCOC(=O)c1[nH]c2cc(Cl)ccc2c1[C@@H](C(=O)NC(C)(C)C)N(CC)C(=O)CCCCC#Cc1cccc2c1CN(C1CCC(=O)NC1=O)C2=O (stereo partly specified),-14.3% (active)
21,Cc1ccc(S(=O)(=O)Oc2ccccc2-c2ccccc2)cc1,-3.07% (active)
22,O=C(Nc1ccc(-n2cc(-c3ccncc3)c(-c3ccc(O)c(Cl)c3)n2)cc1)c1cc(Cl)cc(Cl)c1,50.6% (inactive)
23,COc1ccc(/C=N/C2=C(C#N)C(c3ccc(OC)cc3)c3ccc4ccccc4c3O2)cc1 (stereo unspecified),38.2% (inactive)
24,COC(=O)[C@@H](Cc1c[nH]c2ccccc12)NC(=O)[C@H](Cc1ccccc1)NCc1ccncc1,103% (inactive)
25,C=C1CC/C=C(\C)C(=O)C[C@@H]2[C@@H]1CC2(C)C,79.1% (inactive)
26,O=C1/C(=C/c2cccc(F)c2)Cc2ccccc21,107% (inactive)
